Test results from PubChem BioAssay AID1159580 (chemical genetic matrix, 2015).
Hit rate of the full screen: of about 5,500 compounds, about 2,000 (36%) were called active. Roughly 18% stayed inconclusive and do not appear here. Rule as the data show it: active = normalized growth mostly below about 0.91 (no sharp cut-off); inconclusive = no clear call, values can overlap the other calls; inactive = mostly above about 0.92. This is one part of the list.

Test: chemical genetic growth profiling, strain panel (AID 1159580);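 also: tested at 20 µM; growth read once vehicle control cultures reached saturation at 30 °C; 1 = growth at the plate median or of vehicle wells; lower values mean less growth of the strain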
Settings: growth OD

Measured: normalized growth

O=C(/C=C/c1ccccc1)c1ccc(O)cc1
inactive: S. cerevisiae deletion strains, locus YLR113W, strain HOG1, stronger effect = lower value 0.964 | S. cerevisiae deletion strains, locus YNL183C, strain NPR1, stronger effect = lower value 0.901 | S. cerevisiae deletion strains, locus YNL250W, strain rad50, stronger effect = lower value 0.924 | S. cerevisiae deletion strains, locus YOL012C, strain htz1 0.327 | S. cerevisiae deletion strains, locus YOR231W, strain MKK1, stronger effect = lower value 0.948 | S. cerevisiae deletion strains, locus YPL256C, strain CLN2, stronger effect = lower value 0.978
active: S. cerevisiae deletion strains, locus YJR075W, strain HOC1, stronger effect = lower value 0.681 | S. cerevisiae deletion strains, locus YKL009W, strain mrt4, stronger effect = lower value 0.829 | S. cerevisiae deletion strains, locus YKL068W, stronger effect = lower value 0.912 | S. cerevisiae deletion strains, locus YKL085W, strain MDH1 (second series), stronger effect = lower value 0.923 | S. cerevisiae deletion strains, locus YKL085W, strain MDH1, stronger effect = lower value 0.923 | S. cerevisiae deletion strains, locus YKL160W, strain elf1, stronger effect = lower value 0.144 | S. cerevisiae deletion strains, locus YKR001C, strain vps1, stronger effect = lower value 0.299 | S. cerevisiae deletion strains, locus YKR026C, strain gcn3, stronger effect = lower value 0.292 | S. cerevisiae deletion strains, locus YKR091W, strain srl3, stronger effect = lower value 0.509 | S. cerevisiae deletion strains, locus YLL001W, strain dnm1, stronger effect = lower value 0.366 | S. cerevisiae deletion strains, locus YLL026W, stronger effect = lower value 0.173 | S. cerevisiae deletion strains, locus YLL041C, strain sdh2, stronger effect = lower value 0.218 | S. cerevisiae deletion strains, locus YLR027C, strain aat2, stronger effect = lower value 0.0836 | S. cerevisiae deletion strains, locus YLR039C, strain RIC1, stronger effect = lower value 0.202 | S. cerevisiae deletion strains, locus YLR058C, strain SHM2, stronger effect = lower value 0.765 | S. cerevisiae deletion strains, locus YLR102C, strain apc9, stronger effect = lower value 0.922 | S. cerevisiae deletion strains, locus YLR221C, strain rsa3, stronger effect = lower value 0.0804 | S. cerevisiae deletion strains, locus YLR258W, strain gsy2, stronger effect = lower value 0.237 | S. cerevisiae deletion strains, locus YLR262C, strain YPT6 (second series), stronger effect = lower value 0.17 | S. cerevisiae deletion strains, locus YLR262C, strain YPT6, stronger effect = lower value 0.248 | S. cerevisiae deletion strains, locus YLR268W, strain sec22, stronger effect = lower value 0.723 | S. cerevisiae deletion strains, locus YLR320W, strain mms22, stronger effect = lower value 0.0946 | S. cerevisiae deletion strains, locus YLR330W, strain CHS5, stronger effect = lower value 0.59 | S. cerevisiae deletion strains, locus YLR342W, strain FKS1 (second series), stronger effect = lower value 0.569 | S. cerevisiae deletion strains, locus YLR342W, strain FKS1, stronger effect = lower value 0.193 | S. cerevisiae deletion strains, locus YLR357W, strain rsc2, stronger effect = lower value 0.46 | S. cerevisiae deletion strains, locus YLR370C, strain arc18, stronger effect = lower value 0.447 | S. cerevisiae deletion strains, locus YLR371W, strain rom2, stronger effect = lower value 0.714 | S. cerevisiae deletion strains, locus YLR384C, strain iki3, stronger effect = lower value 0.462 | S. cerevisiae deletion strains, locus YLR418C, strain cdc73, stronger effect = lower value 0.301 | S. cerevisiae deletion strains, locus YML016C, strain PPZ1, stronger effect = lower value 0.896 | S. cerevisiae deletion strains, locus YML032C, strain rad52, stronger effect = lower value 0.814 | S. cerevisiae deletion strains, locus YML120C, strain ndi1, stronger effect = lower value 0.0894 | S. cerevisiae deletion strains, locus YML124C, strain tub3, stronger effect = lower value 0.913 | S. cerevisiae deletion strains, locus YMR058W, strain fet3, stronger effect = lower value 0.0951 | S. cerevisiae deletion strains, locus YMR078C, strain ctf18, stronger effect = lower value 0.676 | S. cerevisiae deletion strains, locus YMR125W, strain sto1, stronger effect = lower value 0.101 | S. cerevisiae deletion strains, locus YMR129W, stronger effect = lower value 0.222 | S. cerevisiae deletion strains, locus YMR205C, strain PFK2, stronger effect = lower value 0.124 | S. cerevisiae deletion strains, locus YMR223W, strain ubp8, stronger effect = lower value 0.852 | S. cerevisiae deletion strains, locus YMR231W, strain pep5, stronger effect = lower value 0.512 | S. cerevisiae deletion strains, locus YMR263W, strain SAP30, stronger effect = lower value 0.798 | S. cerevisiae deletion strains, locus YMR307W, strain GAS1, stronger effect = lower value 0.401 | S. cerevisiae deletion strains, locus YNL067W, strain RPL9B, stronger effect = lower value 0.719 | S. cerevisiae deletion strains, locus YNL071W, strain lat1, stronger effect = lower value 0.0619 | S. cerevisiae deletion strains, locus YNL128W, strain TEP1, stronger effect = lower value 0.734 | S. cerevisiae deletion strains, locus YNL153C, strain GIM3, stronger effect = lower value 0.492 | S. cerevisiae deletion strains, locus YNL209W, strain ssb2, stronger effect = lower value 0.593 | S. cerevisiae deletion strains, locus YNL233W, strain BNI4, stronger effect = lower value 0.621 | S. cerevisiae deletion strains, locus YNL248C, strain rpa49, stronger effect = lower value 0.0935 | S. cerevisiae deletion strains, locus YNL271C, strain bni1, stronger effect = lower value 0.878 | S. cerevisiae deletion strains, locus YNL298W, strain CLA4, stronger effect = lower value 0.824 | S. cerevisiae deletion strains, locus YNL307C, strain MCK1, stronger effect = lower value 0.162 | S. cerevisiae deletion strains, locus YNL322C, strain KRE1 (second series), stronger effect = lower value 0.231 | S. cerevisiae deletion strains, locus YNL322C, strain KRE1, stronger effect = lower value 0.77 | S. cerevisiae deletion strains, locus YNR049C, strain mso1, stronger effect = lower value 0.454 | S. cerevisiae deletion strains, locus YNR052C, strain pop2, stronger effect = lower value 0.866 | S. cerevisiae deletion strains, locus YOL006C, strain TOP1, stronger effect = lower value 0.347 | S. cerevisiae deletion strains, locus YOL147C, strain pex11, stronger effect = lower value 0.706 | S. cerevisiae deletion strains, locus YOR001W, strain rrp6, stronger effect = lower value 0.189 | S. cerevisiae deletion strains, locus YOR061W, strain CKA2, stronger effect = lower value 0.877 | S. cerevisiae deletion strains, locus YOR069W, strain VPS5, stronger effect = lower value 0.827 | S. cerevisiae deletion strains, locus YOR070C, strain gyp1, stronger effect = lower value 0.26 | S. cerevisiae deletion strains, locus YOR080W, strain dia2, stronger effect = lower value 0.514 | S. cerevisiae deletion strains, locus YOR083W, strain WHI5, stronger effect = lower value 0.312 | S. cerevisiae deletion strains, locus YOR106W, strain vam3, stronger effect = lower value 0.241 | S. cerevisiae deletion strains, locus YOR136W, strain idh2, stronger effect = lower value 0.914 | S. cerevisiae deletion strains, locus YOR144C, strain elg1, stronger effect = lower value 0.88 | S. cerevisiae deletion strains, locus YOR184W, strain ser1, stronger effect = lower value 0.459 | S. cerevisiae deletion strains, locus YOR265W, strain rbl2, stronger effect = lower value 0.295 | S. cerevisiae deletion strains, locus YOR270C, strain vph1, stronger effect = lower value 0.143 | S. cerevisiae deletion strains, locus YOR290C, strain snf2, stronger effect = lower value 0.14 | S. cerevisiae deletion strains, locus YOR316C, strain cot1, stronger effect = lower value 0.917 | S. cerevisiae deletion strains, locus YPL051W, strain arl3, stronger effect = lower value 0.213 | S. cerevisiae deletion strains, locus YPL055C, strain LGE1, stronger effect = lower value 0.558 | S. cerevisiae deletion strains, locus YPL078C, strain atp4, stronger effect = lower value 0.209 | S. cerevisiae deletion strains, locus YPL106C, strain sse1, stronger effect = lower value 0.503 | S. cerevisiae deletion strains, locus YPL240C, strain hsp82, stronger effect = lower value 0.149 | S. cerevisiae deletion strains, locus YPL241C, strain CIN2, stronger effect = lower value 0.763 | S. cerevisiae deletion strains, locus YPR119W, strain clb2, stronger effect = lower value 0.905 | S. cerevisiae deletion strains, locus YPR141C, strain kar3, stronger effect = lower value 0.907 | S. cerevisiae deletion strains, locus YPR163C, strain tif3, stronger effect = lower value 0.369 | S. cerevisiae deletion strains, locus YPR167C, strain met16, stronger effect = lower value 0.898 | S. cerevisiae deletion strains, strain wtn01, stronger effect = lower value 0.78 | S. cerevisiae strains, strain wild type, stronger effect = lower value 0.518
